Test results: PubChem BioAssay (Tox21)
Records with an inconclusive call do not appear. Active and inactive are the calls of the source. Calls come from the whole dose curve.

biological target: Acetylcholinesterase (Homo sapiens) (UniProt P22303); assay: Acetylcholinesterase (AChE) small molecule antagonists: colormetric cell-based qHTS assay (AID 1347395); details: SH-SY5Y cells AChE activity, colorimetric (Ellman); series mostly up to 115 µM; activity, negative = inhibition: at the top concentration; note: nearly all actives have a fitted effect of over 30% in size
Sequence (P22303 whole entry, looked up): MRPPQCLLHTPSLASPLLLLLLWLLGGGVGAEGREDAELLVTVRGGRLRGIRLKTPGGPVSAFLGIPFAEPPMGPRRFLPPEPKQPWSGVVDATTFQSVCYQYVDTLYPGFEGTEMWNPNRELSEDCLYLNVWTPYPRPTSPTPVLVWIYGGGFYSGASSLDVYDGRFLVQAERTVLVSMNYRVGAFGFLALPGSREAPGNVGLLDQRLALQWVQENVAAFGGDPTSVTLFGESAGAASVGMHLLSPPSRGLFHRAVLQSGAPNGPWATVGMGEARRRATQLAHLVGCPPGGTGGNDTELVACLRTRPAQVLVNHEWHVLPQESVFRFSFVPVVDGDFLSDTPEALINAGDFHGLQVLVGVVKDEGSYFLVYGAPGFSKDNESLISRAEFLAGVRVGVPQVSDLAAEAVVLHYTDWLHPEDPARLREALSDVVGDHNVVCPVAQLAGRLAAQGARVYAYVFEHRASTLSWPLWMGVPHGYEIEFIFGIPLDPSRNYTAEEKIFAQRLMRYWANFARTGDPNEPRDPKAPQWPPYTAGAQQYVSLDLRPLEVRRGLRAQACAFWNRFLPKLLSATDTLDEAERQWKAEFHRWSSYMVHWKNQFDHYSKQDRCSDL
From the text: National Center for Advancing Translational Sciences [NCATS]
Division of Preclinical Innovation [DPI]
U.S. Environmental Protection Agency [EPA]
National Institutes of Environmental Health Sciences [NIEHS]
National Toxicology Program [NTP]
U.S. Food and Drug Administration [FDA]
Acetylcholinesterase (AChE) is the primary cholinesterase in the body that hydrolyzes a key neurotransmitter, acetylcholine. Inhibition of AChE activity can lead to neurotoxicity. The known inhibitors include organophosphorous pesticides (OP), chemical warfare agents, drugs, and various phytochemicals.
A homogenous cell-based assay using the Amplite Colormetric acetylcholinesterase assay kit (AAT Bioquest, Sunnyvale, CA) was used to evaluate the chemicals in the Tox21 10K library that inhibit AChE activity. The assay uses 5, 5-dithiobis-(2-nitrobenzoic acid) (DTNB) to quantify the thiocholine produced from the hydrolysis of acetylthiocholine by AChE from the SH-SY5Y cells.
Tox21 Assay Protocol Summary:
For the cell-based AChE assay, 2,000 SH-SY5Y cells in 4 uL/well were dispensed into black, clear-bottom 1536-well plates using a Multidrop Combi dispenser (Thermo Scientific, MA). The assay plates were incubated overnight at 37 C to allow cells to attach to the wells, followed by the transfer of 23 nL of compound or DMSO (vehicle control) by a Pintool Station (Wako Automation, CA). The plates were incubated for 30 min at 37 C and 5% CO2, followed by the addition of 4 uL of detection cocktail solution (DTNB, acetylthiocholine) into each well using a Flying Reagent Dispenser (Beckman Coulter, CA) and then 90 min incubation at 37 C.
% is set by controls: 0 for no effect and ±100 for the full control effect; potency is the fitted concentration of half-maximal effect.

SMILES	activity, negative = inhibition	Potency
CCC#N	0.323% (inactive)	–
CC(Oc1ccc(Oc2ncc(C(F)(F)F)cc2Cl)cc1)C(=O)O (stereo not given)	0.105% (inactive)	–
O=C1c2ccccc2C(=O)c2ccccc21	-0.352% [at 23.6 µM] (inactive)	–
CCC(=O)C(CCN(C)C)(c1ccccc1)c1ccccc1	-5.98% [at 52.9 µM] (inactive)	–
O=C1CN=C(c2ccccc2)c2cc([N+](=O)[O-])ccc2N1	3.96% [at 52.9 µM] (inactive)	–
c1cc[c]([Hg][c]2ccccc2)cc1	-2% (inactive)	–
CCC(=O)c1ccccc1	1.83% (inactive)	–
C=C(C)CN(CC)c1c([N+](=O)[O-])cc(C(F)(F)F)cc1[N+](=O)[O-]	-1.25% (inactive)	–
ClC(Br)Br	-3.99% (inactive)	–
C=CCC1=C(C)[C@@H](OC(=O)[C@@H]2[C@@H](C=C(C)C)C2(C)C)CC1=O	-0.251% (inactive)	–
NC1=NC(=O)C(c2ccccc2)O1 (stereo not given)	2.15% [at 52.9 µM] (inactive)	–
CC1COC2(c3ccccc3Cl)c3cc(Cl)ccc3NC(=O)CN12 (stereo not given)	-4.05% [at 52.9 µM] (inactive)	–
COc1cc(OC)nc(NC(=O)NS(=O)(=O)c2ncccc2OCC(F)(F)F)n1	-1.03% (inactive)	–
CC(C)(C)C(=O)C(Oc1ccc(Cl)cc1)n1cncn1 (stereo not given)	3.77% (inactive)	–
OCCBr	-0.511% (inactive)	–
CC1=C(C(=O)O)N2C(=O)[C@@H](N)[C@H]2SC1	0.304% [at 23.6 µM] (inactive)	–
ClCCCN1CCN(c2cccc(Cl)c2)CC1	0.168% [at 52.9 µM] (inactive)	–
CCC1(c2ccccc2)C(=O)NC(=O)NC1=O	1.03% (inactive)	–
COCC(=O)N(c1c(C)cccc1C)N1CCOC1=O	4.37% (inactive)	–
C=C(C)[C@@H]1CC=C(C=O)CC1	2.63% (inactive)	–

SMILES	activity, negative = inhibition	Potency
CC(C)CP(=S)(S)CC(C)C	10.4% (inactive)	–
CCOC(=O)CP(=O)(OCC)OCC	-5.34% (inactive)	–
CCc1cc2c(s1)-n1c(C)nnc1CN=C2c1ccccc1Cl	-4.32% [at 52.9 µM] (inactive)	–
CCOP(=S)(Oc1cnc(C(C)(C)C)nc1)OC(C)C (stereo not given)	–	39.9 µM (active)
CCC/C(=N\OCC)C1=C(O)CC(CC(C)SCC)CC1=O (stereo not given)	-9.81% (inactive)	–
CC(Cl)(Cl)[N+](=O)[O-]	0.205% (inactive)	–
CC(=O)[C@H]1CC[C@H]2[C@@H]3CC[C@H]4C[C@H](O)CC[C@]4(C)[C@H]3C(=O)C[C@]12C	-0.353% [at 52.9 µM] (inactive)	–
Fc1cc(Br)ccc1CBr	0.873% [at 52.9 µM] (inactive)	–
CCCCc1c(C)nc(NCC)[nH]c1=O	-1.97% (inactive)	–
CCN(Cc1ccc(Cl)nc1)/C(=C/[N+](=O)[O-])NC	-2.36% [at 52.9 µM] (inactive)	–
CN1C(=S)CN=C(c2ccccc2)c2cc(Cl)ccc21	1.58% [at 52.9 µM] (inactive)	–
ClCCOCOCCCl	2.97% (inactive)	–
Cc1cnc[nH]1	-3.04% (inactive)	–
[Cl][Sn]([Cl])([Cl])[Cl]	-2.27% (inactive)	–
CNC(=O)Oc1ccc(N(C)C)c(C)c1	–	5.64 µM (active)
Cc1cccc(C#N)c1	0.239% (inactive)	–
C[N+](=O)[O-]	0.613% (inactive)	–
c1coc(-c2nc3ccccc3[nH]2)c1	-1.06% (inactive)	–
CSc1nc(N=[N+]=[N-])nc(NC(C)C)n1	-6.68% (inactive)	–
COc1ncc(F)c2nc(S(=O)(=O)Nc3c(F)cccc3F)nn12	1.58% [at 52.9 µM] (inactive)	–
